This note sets out measurements from PubChem BioAssay (NCATS).

Records with an inconclusive call do not appear. Where a call stands in place of a potency, no number is given. A number with no mark means an inactive call. The source made the active and inactive calls. Calls come from the whole dose curve; as a rule, active = well fitted cell-killing curve with a large enough effect; inconclusive = small, poorly fitted or top-dose-only effect, or effect the other way; inactive = flat fitted curve, though single readings scatter.

The test system of the assay is C33A. Description: Primary qHTS to identify gynecologic anti-cancer compounds using libraries of approved drugs and bioactive compounds (AID 1345084). Note: nearly all actives have a fitted effect of over 55% in size. The note with it: Gynecologic cancer cell panel viability, ATPlite luminescence, 48 h; series mostly up to 57.5 µM. The procedure, abridged:
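Cells, 1,000 per well, were allowed to settle for 16 h at 37 C before compound addition. Five concentrations were tested for 48 h, and viability was read by ATPlite luminescence after 15 min at room temperature.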
Background: In qHTS, concentration-response curves come from the screen itself.
As to `CC1(C)CCC(C)(C)c2cc3c(cc21)Sc1ccccc1N=C3c1ccc(C(=O)O)cc1`, the Potency result is “inactive”. For `O=C(O)c1n[nH]c2c1C[C@H]1C[C@@H]21`, the Potency result was “inactive”.

`COc1cc(C2Oc3c(O)cc(CCCO)cc3C2CO)ccc1O[C@H]1O[C@H](C)[C@@H](O)[C@H](O)[C@@H]1O` (stereo partly drawn): the Potency result is “inactive”. The same measure, in the same setting: as for `CC(=C/C(=O)O)/C=C/[C@]1(O)[C@@]2(C)CO[C@]1(C)C[C@H](O[C@@H]1O[C@H](CO)[C@@H](O)[C@H](O)[C@H]1O)C2`, the entry is “inactive”.

Turning to `CC1(C)CC[C@]2(C(=O)O)CC[C@]3(C)C(=CCC4[C@@]5(C)C[C@H](O)[C@H](O[C@@H]6OC[C@H](O)[C@H](O)[C@H]6O)[C@@](C)(CO)C5CC[C@]43C)[C@@H]2C1` (stereo partly drawn), the Potency result was “inactive”. Still for that read-out and setting: under `C1CCN2CC3C[C@@H](CN4CCCC[C@@H]34)[C@H]2C1` stands “inactive”. Regarding `COc1ccc(C)c2sc(NC(=O)c3ccncc3)nc12`, the Potency entry is “inactive”. Regarding `CC(C)[C@@H](C)/C=C/[C@@H](C)[C@H]1CC[C@H]2C3=CC=C4C[C@@H](O)CC[C@]4(C)[C@H]3CC[C@]12C`, the Potency result was “inactive”.

As to `COc1ccccc1CC(C(=O)O)N(C)C(=O)c1ccccc1` (stereo not drawn), the Potency result was “inactive”. The same measure, in the same setting: under `C=C1[C@@H]2[C@H]3OC(=O)C(=C)[C@@H]3CC[C@@](C)(O)[C@@H]2C[C@@H]1O[C@@H]1O[C@H](CO)[C@@H](O)[C@H](O)[C@H]1O` stands “inactive”. On the same count and under the same terms, under `COCCCNCC1COc2ccccc2O1` (stereo not drawn) stands “inactive”; under `COc1cc(/C=C/C(=O)OC2CC(OC(C)=O)C(OC(C)=O)C3C2CCC2C(=O)OC(c4ccoc4)CC23C)ccc1O[C@@H]1O[C@H](CO)[C@@H](O)[C@H](O)[C@H]1O` (stereo partly drawn), “inactive”; under `CO[C@@H]1CC[C@H](OC[C@]2(COC(=O)c3ccc(C)[nH]3)[C@H](OC(C)=O)CC[C@@]3(C)[C@@H]4CC=C(C)[C@@H](C5=C(O)C(=O)OC5O)[C@]4(C)CC[C@@H]32)O[C@H]1C` (stereo partly drawn), “inactive”. Still for that read-out and setting: as for `C=C1CCC2C(OC(=O)C2(O)COC(C)=O)C2C(=C)C(O)CC12` (stereo not drawn), the entry is “inactive”. On to `CC1=C2C=C(CO)C(CO)CCC2(C)CCC1=O` (stereo not drawn), for which the Potency entry was “inactive”.

Turning to `C=C1[C@H]2CC[C@]3(O)[C@@](CC[C@@H]4[C@](C)(C(=O)O)CCC[C@]43C)(C2)[C@H]1OC(=O)/C(C)=C\C`, the Potency result was “inactive”.

With `O=C(O[C@H]1[C@@H]2C=CO[C@@H](O[C@@H]3O[C@H](CO)[C@@H](O)[C@H](O)[C@H]3O)[C@@H]2[C@@]2(CO)O[C@@H]12)c1ccc(O)cc1`, the Potency entry was “inactive”. The same measure, in the same setting: as for `CC(C)(O)/C=C1/C(=O)C(C)(C)C(=O)C(C)(C)C1(O)O[C@@H]1O[C@H](COC(=O)c2cc(O)c(O)c(O)c2)[C@@H](O)[C@H](O)[C@H]1O` (stereo partly drawn), the entry is “inactive”. `CN1CC[C@@H](NC(=O)Nc2ccc(C#N)cc2)C[C@@H]1c1nc2ccccc2[nH]1`: the Potency result is “inactive”. As for `C[C@H]1[C@H](C)CC[C@]2(C(=O)O[C@@H]3O[C@H](CO)[C@@H](O)[C@H](O)[C@H]3O)CC[C@]3(C(=O)O)C(=CCC4[C@@]5(C)CC[C@H](O[C@@H]6O[C@H](CO)[C@@H](O)[C@H](O)[C@H]6O)C(C)(C)C5CC[C@]43C)[C@H]12` (stereo partly drawn), the activity change, negative = cytotoxicity was 2.9% [at 11.6 µM]. Take `c1nc(NC2CCCCCC2)c2cc(CNC[C@H]3CCCO3)sc2n1`: the Potency result was “inactive”. On the same count and under the same terms, as for `CCNC(=O)[C@H]1O[C@H](n2cnc3c(NCC(c4ccccc4)c4ccccc4)nc(C(=O)NCCNC(=O)NC4CCN(c5ccccn5)CC4)nc32)[C@H](O)[C@@H]1O`, the entry is “inactive”. Same read-out and setting: as for `CC1CC(=O)C2=C(O1)OC1(C)CCC3C(C)(C)C=CC(=O)C3(C)C1C2` (stereo not drawn), the entry is “inactive”. Still for that read-out and setting: as for `COc1ncc(-c2ccc3c(Nc4cc(Oc5cc(F)cc(F)c5)cc(C(=O)O)c4)c(S(=O)(=O)NC4CC4)cnc3c2)c(OC)n1`, the entry is “inactive”. Consider `CC(=O)O[C@@H]1[C@H]2[C@@H](OC(=O)c3ccccc3)[C@@H](C)C[C@]2(O)[C@H](OC(C)=O)[C@@]2(C)[C@@H]3CC(C)(C)C(=O)[C@]3(OC(C)=O)C[C@@]12C`, for which the Potency result is “inactive”. Still for that read-out and setting: as for `COc1ccc(/C=C/C(=O)O[C@@H]2[C@@H](OC(C)=O)[C@@H](OC(C)=O)[C@H](O[C@H]3[C@@H]4C=CO[C@@H](O[C@@H]5O[C@H](CO)[C@@H](O)[C@H](O)[C@H]5O)[C@@H]4[C@@]4(CO)O[C@@H]34)O[C@H]2C)cc1O`, the entry is “inactive”; as for `CC1=CC(=O)OC(C)(CC(C)(O)C(=O)O)C1` (stereo not drawn), “inactive”.

With `O=C(OCc1cccc(O)c1O[C@@H]1O[C@H](CO)[C@@H](O)[C@H](O)[C@H]1O)C1(O)C(=O)C2C=CC1C1C=CC(=O)C(O)(C(=O)OCc3cccc(O)c3O[C@@H]3O[C@H](CO)[C@@H](O)[C@H](O)[C@H]3O)C21` (stereo partly drawn), the activity change, negative = cytotoxicity is -2.5% [at 11.6 µM].
